# The list is not random: actives were taken first. Their share in the collection is about 2.4%.
# ANO1 activ: TMEM16A chloride channel activators or potentiators, primary screen, cell-based, HTS; Anoctamin-1 (Mus musculus), Q8BHY3; HEK293 TMEM16A/YFP-H148Q/I152L, iodide quench fluorescence; active compounds read low; B-score at 10 µM; 0.3% of 340,000 active;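 active means fluorescence-ratio B-score plate-corrected deviation score at least 3 library SD below zero, with starting fluorescence score within 5 deviations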;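 further: channel opened by trigger with iodide after compound preincubation; score built on the fluorescence ratio of max minus min over baseline; more negative score means more quench and so TMEM16A activation or potentiation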
# Target sequence (Q8BHY3 whole entry, looked up): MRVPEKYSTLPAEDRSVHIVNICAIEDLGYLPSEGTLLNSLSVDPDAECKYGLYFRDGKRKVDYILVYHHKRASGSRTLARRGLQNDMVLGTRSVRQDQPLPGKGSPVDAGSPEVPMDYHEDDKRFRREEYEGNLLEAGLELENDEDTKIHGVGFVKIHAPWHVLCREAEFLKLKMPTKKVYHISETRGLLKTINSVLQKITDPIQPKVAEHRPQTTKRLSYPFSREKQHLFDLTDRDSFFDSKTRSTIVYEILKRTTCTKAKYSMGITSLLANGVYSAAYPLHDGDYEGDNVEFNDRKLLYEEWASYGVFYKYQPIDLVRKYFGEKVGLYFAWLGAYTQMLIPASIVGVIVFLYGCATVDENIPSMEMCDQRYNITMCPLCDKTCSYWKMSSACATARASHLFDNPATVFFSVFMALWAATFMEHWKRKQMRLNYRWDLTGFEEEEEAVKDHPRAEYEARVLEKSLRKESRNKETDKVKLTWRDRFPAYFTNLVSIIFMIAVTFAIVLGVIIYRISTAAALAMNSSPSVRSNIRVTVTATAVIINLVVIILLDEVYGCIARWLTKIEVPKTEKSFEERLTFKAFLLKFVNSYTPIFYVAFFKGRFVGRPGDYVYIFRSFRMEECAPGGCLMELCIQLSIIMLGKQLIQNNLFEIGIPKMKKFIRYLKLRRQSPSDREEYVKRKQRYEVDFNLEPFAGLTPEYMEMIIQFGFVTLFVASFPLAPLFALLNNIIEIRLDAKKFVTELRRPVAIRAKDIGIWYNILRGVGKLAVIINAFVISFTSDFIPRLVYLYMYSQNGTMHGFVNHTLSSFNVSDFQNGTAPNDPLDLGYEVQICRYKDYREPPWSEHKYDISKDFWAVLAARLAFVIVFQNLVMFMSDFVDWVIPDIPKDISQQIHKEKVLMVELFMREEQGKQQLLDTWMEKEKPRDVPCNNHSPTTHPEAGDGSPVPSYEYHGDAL
# CRFBP-R2 agonist: agonists of CRF-BP/CRF-R2 complex, primary screen, cell-based, HEK293, calcium dye fluorescence, uHTS. activation, % at 13.2 µM. CRF-binding protein / CRF receptor 2 complex (human). calcium dye fluorescence (FLIPR); percent of saturating CRF peptide response. 0.46% of 350,000 active;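 active means activation of at least 50%, plus an integration ratio under a set limit after plate pattern correction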;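 further: plate controls were neutral control wells without compound for no effect and CRF at EC100 for full effect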
# cardiac RTF act: cardiac RTF calcium sensitivity activators, primary screen, biochemical, IANBD-TnC fluorescence, EC20 calcium; IANBD-labeled TnC RTF fluorescence at EC20 calcium; 0% EC20 calcium, 100% full calcium; 0.24% of 340,000 active; activation, % at 7.2 µM; Troponin I, cardiac muscle (Homo sapiens) + Troponin T, cardiac muscle (Homo sapiens) + …;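 active means activation above the mean over all tested compounds plus 3 SD, cut at about 30% in these data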;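 further: rise in fluorescence read as greater calcium sensitivity of cardiac thin filaments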
# CRFBP-R2 block: antagonists of CRF-BP/CRF-R2 complex, primary screen, cell-based, HEK293, calcium dye fluorescence, uHTS; CRF-induced calcium fluorescence; 0.59% of 350,000 active; inhibition, % at 11.8 µM;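 active means inhibition of the ligand-induced calcium signal above about 50% at the single tested concentration, limit read from the data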
# ANO1 block: TMEM16A chloride channel inhibitors, primary screen, cell-based, HTS; Anoctamin-1 (Mus musculus), Q8BHY3; HEK293 TMEM16A/YFP iodide influx fluorescence, ionomycin; normalized B-score (activity score, 25-100; higher = stronger inhibition) at 10 µM; 1.2% of 310,000 active;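 active means ratio plate-corrected score three or more library SD toward inhibition, starting fluorescence score within five deviations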;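 further: score derived from kinetic fluorescence span divided by baseline fluorescence per well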
# RTF Ca sens inh: cardiac RTF calcium sensitivity inhibitors, primary screen, biochemical, IANBD-TnC fluorescence, EC70 calcium | Troponin I, cardiac muscle (Homo sapiens) + Troponin T, cardiac muscle (Homo sapiens) + … | AID 493244, 2011 | inhibition, % at 7.15 µM | IANBD-labeled cardiac RTF, Ca2+ fluorescence | 0.12% of 340,000 active;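 active means inhibition above the mean inhibition of all tested compounds plus 3 SD, cut at about 17% in these data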;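 further: assay run at fixed EC70 calcium of 1.6 mM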
# * marks the source's active call; other numbers are inactive results; i = inactive; . = no result shown.
SMILES,ANO1 activ,CRFBP-R2 agonist,cardiac RTF act,CRFBP-R2 block,ANO1 block,RTF Ca sens inh
CCn1c(N)c(C(=O)NC)sc1=S,i,1.2,11.1,-0.7,100*,-16.4
O=c1[nH]c(=S)c2[nH]c(=S)n(-c3ccccc3)c2[nH]1,i,4.6,4.8,1.7,.,-5.5
COc1ccc2c(CC(=O)NC3CCCc4ccccc43)coc2c1 (stereo not drawn),i,-0.7,-1.4,36.2,i,-4.4
CCOc1ccc(C(=O)NNC(=O)CCNC(=O)c2ccco2)cc1OC,i,-0.2,-3.0,97.4*,i,-9.7
Cc1c(N2C(=O)C3C4C=CC(C5CC45)C3C2=O)c(=O)n(-c2ccccc2)n1C (stereo not drawn),i,-1.0,-10.0,115.2*,i,-5.2
O=C(Nc1cccc(Cl)c1)c1cccc(N2C(=O)C3CC=CCC3C2=O)c1 (stereo not drawn),i,-0.6,2.4,1.8,i,1.7
COc1ccc(CN2C(=O)c3ccccc3C(/C=N\OCc3ccc(F)cc3)C2=O)cc1 (stereo not drawn),i,-0.3,-3.9,-1.9,25*,-8.9
O=C(Oc1ccccc1F)c1ccc2c(=O)n3c(nc2c1)CCC3,i,5.9,-2.5,99.4*,i,-7.4
Cc1ccccc1NS(=O)(=O)c1cc2c(cc1C)NC(=O)CO2,i,59.9*,0.2,-84.6,i,-9.1
O=C(Nc1cccc(F)c1)C1CCN(C(=O)N2CCOc3ccccc32)CC1,i,-1.0,2.6,-10.0,i,-2.7
O=C(NCCCNC(=O)c1cc(Cl)ccc1Cl)c1ccco1,i,0.0,-4.5,-1.3,i,-19.0
O=C(Nc1nnc(CCc2ccccc2)s1)c1ccccc1F,i,-1.1,-4.8,-28.5,i,-0.9
CCCCN(C(=O)c1ccc(S(=O)(=O)N(C)C)cc1)c1nc2ccccc2s1,-9.05*,-0.8,-7.7,14.0,i,-6.7
O=C(CNS(=O)(=O)c1ccccc1)Nc1ccc2c(c1)OCO2,i,-0.8,5.5,39.2,i,-0.1
O=C(NNC(=S)NC(=O)c1ccccc1)c1ccc([N+](=O)[O-])cc1,i,40.1,4.6,21.0,i,1.5
COc1ccccc1-c1c(C)nn2c(N3CCN(c4ccccc4OC)CC3)cc(C)nc12,i,-1.6,-2.9,67.9*,i,2.0
CCOC(=O)C1=C(C)N=c2s/c(=C/c3cccc([N+](=O)[O-])c3O)c(=O)n2C1c1ccccc1 (stereo not drawn),i,1.0,-0.8,1.4,100*,-4.7
CCCC(C(=O)NC1CCCC1)N(Cc1ccccc1Cl)C(=O)c1snc(C(N)=O)c1N (stereo not drawn),i,-0.6,-2.2,-8.8,i,-0.6
COc1ccccc1CNC(=O)CN1C(=O)NC2(CCCc3sccc32)C1=O (stereo not drawn),i,-0.4,6.4,-0.8,.,-8.2
COc1ccc(F)cc1CSc1nnnn1-c1ccc(O)cc1,i,0.1,-3.7,16.7,25*,-15.0
O=C(O)c1cc(S(=O)(=O)N2CCN(C(=O)c3ccco3)CC2)c(Cl)cc1Cl,i,-1.2,1.3,5.5,i,-6.1
C[C@H](NC(=O)N1CCn2c1nc1ccccc12)C(=O)NCCc1ccccc1,i,-0.2,-4.4,-7.0,i,-4.2
N=Nc1c(O)n(CC(=O)Nc2ccccc2)c2ccccc12,i,1.2,-0.5,-2.5,i,-11.8
CCOC(=O)/C(=N\Nc1ccc(C(C)=O)cc1)c1csc(Nc2ccccc2)n1,i,74.1*,131.4*,-97.1,i,-125.9
CCCN1C=CC(=CC=C(C#N)C#N)C=C1,-6.45*,93.9*,42.2*,-60.7,i,-47.9
SMILES,ANO1 activ,CRFBP-R2 agonist,cardiac RTF act,CRFBP-R2 block,ANO1 block,RTF Ca sens inh
Cc1ccc(S(=O)(=O)/N=C2\C=C(NS(=O)(=O)c3ccccc3)C(=O)c3ccccc32)c(C)c1,i,0.8,-6.3,30.2,.,2.2
CN(C)C(=S)NC1CCS(=O)(=O)C1 (stereo not drawn),i,-2.2,-0.5,4.3,i,-5.2
CN(C)S(=O)(=O)N1CCCC(C(=O)c2ccc(-c3ccccc3)c(F)c2)C1 (stereo not drawn),i,-0.1,5.9,-4.3,100*,-7.8
COc1ccc(/C=C(\C#N)c2n[nH]c(Cn3cncn3)n2)cc1,i,0.9,.,-1.3,i,.
C=C1C(=O)c2sccc2C(c2ccc(OC)c(OC)c2)C1COC(C)=O (stereo not drawn),-4.85*,3.5,-4.2,-1.2,.,0.5
CC1(C)C2CC=C(/C=N/NC(=O)c3ccccc3O)C1C2 (stereo not drawn),i,46.6,0.6,58.6*,i,-7.1
COc1ccccc1C1C2=C(N=c3s/c(=C/c4cccc(OCC(=O)O)c4)c(=O)n31)c1ccccc1CC2 (stereo not drawn),i,-0.4,-0.3,64.9*,i,-17.1
O=C1N(Cc2ccc(F)cc2Cl)c2ccccc2C12OCCCO2,i,-1.0,-6.1,-12.7,i,-6.3
N#C/C(=C(/O)c1ccc([N+](=O)[O-])o1)c1nc2ccccc2[nH]1,i,1.1,-0.7,16.5,i,2.2
O=C(COc1ccccc1)NNC(=S)NC(=O)c1ccc(Cl)cc1Cl,.,69.0*,.,-17.1,25*,.
Cc1ccc(CNC(=O)c2ccc(N3CCCC3=O)cc2)cc1,i,-2.1,-4.5,18.2,i,-3.8
COC(=O)c1ccc(NC(=O)C2CCN(C(=O)Nc3ccccc3)CC2)cc1,i,-0.4,-1.1,-7.9,.,0.1
CC(NC(=O)COC(=O)c1ccc2c(=O)n3c(nc2c1)CCCCC3)c1ccccc1 (stereo not drawn),i,-1.0,-2.2,62.6*,.,-0.3
CCOC(=O)c1ccc2c(c1)N(CC#N)C(=O)C(C)(C)O2,i,-3.7,-4.3,7.6,25*,1.9
CCOC(=O)c1cc2cc(F)ccc2nc1C,i,-1.1,-6.3,11.5,i,5.7
COc1ccc(C(=O)/C=C/Nc2ccc(S(N)(=O)=O)cc2)cc1OC,i,-0.9,0.9,-8.3,i,-8.2
O=c1[nH]c2c(c(=O)[nH]1)CCC2,i,3.8,3.7,-8.8,i,-6.4
CN(C)c1ccc(NC2=C(Cl)C(=O)c3ccccc3C2=O)cc1,i,-0.1,-1.7,75.2*,i,2.8
